Molecules are shown by their SMILES. The source made the active and inactive calls. No rule for the calls is given here. A value given as a limit tells only on which side of the number the result lay.

As a reminder, the AC50 is the concentration giving half of the maximal activity seen.

The experiment in a line: C difficile toxins, biochemical counterscreen, UDPG substrate absence, confirmatory dose response (AID 720650). To be noted: series mostly up to 19.5 µM. For orientation: Counterscreens check selectivity or assay interference.
In the case of `CCOC(=O)/C=c1/s/c(=C/c2ccc3cc(OC)ccc3c2)c(=O)n1CC(=O)NCC1CCCO1` (stereo not drawn), the AC50 entry was “inactive”.

Consider `CCc1ccc2oc(-c3cc(N)ccc3Cl)nc2c1`, for which the AC50 entry is “inactive”. On to `O=C1COc2ccc(C(=O)COC(=O)CNS(=O)(=O)c3cccc(F)c3)cc2N1`, for which the AC50 entry is “inactive”. With `COc1ccc(C)cc1NC(=O)C(OC(=O)C1=NNC(=O)CC1)c1ccccc1` (stereo not drawn), the AC50 result was “inactive”. With `O=C1Nc2ccccc2C1c1ncc(C(F)(F)F)cc1Cl` (stereo not drawn), the AC50 entry is “inactive”. To `O=C(/C=C/c1ccccc1)Nc1cccnc1Cl` belongs > 39 µM (inactive); to `O=S(=O)(Oc1ccccc1-c1ccccc1)c1ccccc1`, “inactive”. Take `COc1ccc(-c2cnc3c(c2)C(=O)N([C@@H](C)CO)C[C@H](C)[C@H](CN(C)C(=O)C2CCCCC2)O3)cc1`: the AC50 entry was “inactive”. To `CCOC(=O)c1sc2nc(OCCN3CCOCC3)cc(C)c2c1N` belongs “inactive”; to `CCCNC(=O)C[C@H]1CC[C@@H]2[C@H](COc3ccc(NC(=O)c4ccc(Cl)cc4)cc3C(=O)N2C)O1`, > 39 µM (inactive); to `Nc1ccc2c(c1)Nc1ccccc1CC2`, 9.36 µM (active). To `COc1ccc(S(=O)(=O)N2CCC[C@H]2C(=O)N2CCC[C@H]2C(=O)NCc2ccncc2)cc1C` belongs “inactive”.

With `O=C(O)c1ccc(/C=N/NC(=S)NCCN2CCOCC2)cc1`, the AC50 result is “inactive”. On to `Cc1cc(C(=O)CSc2nnnn2-c2ccccc2)c(C)n1-c1ccc2c(c1)OCO2`, for which the AC50 result was “inactive”. Turning to `CCOCCCNC(=O)C1CCN(S(=O)(=O)c2c(C)noc2/C=C\c2ccc(OC)cc2)CC1`, the AC50 entry was “inactive”. For `Cc1nn(CCOc2ccccc2)c(=O)n1-c1ccc(Cl)cc1`, the AC50 entry is “inactive”. Take `CC1(C)Cc2c(sc3ncn4c(=S)[nH]nc4c23)CO1`: the AC50 was 13.9 µM (active). With `Cc1nc(SCC(=O)N2CCNC2=O)c(C#N)c(C)c1C`, the AC50 result is “inactive”. To `CSc1ccc(/C=N/N2CCN(Cc3ccc(Cl)cc3)CC2)cc1` belongs “inactive”; to `Nc1nnn(CC(=O)N/N=C/c2ccc(O)cc2)n1`, 16.5 µM (active); to `CC(=O)Nc1ccc(NC(=O)[C@@H]2CCCN2S(=O)(=O)c2ccc3c(c2)OCCO3)cc1`, “inactive”. To `Oc1ccc2ccc3[nH]cnc3c2c1` belongs 18.5 µM (active); to `CCCC(=O)Nc1ccc2c(c1)OC[C@H](C)N(CC1CCCC1)C[C@H](C)[C@@H](OC)CN(C)C2=O`, “inactive”. For the molecule `Fc1ccc(-c2nc3ccc(Br)cn3c2Cc2ccccc2)cc1`, the AC50 entry was “inactive”. Take `CCNC(=O)C[C@H]1CC[C@@H]2[C@@H](COc3ccc(NC(C)=O)cc3C(=O)N2C)O1`: the AC50 entry was “inactive”.

Regarding `CCCc1cc(-c2n[nH]c(C(=O)OCC)c2-c2cscn2)c(O)cc1O`, the AC50 result was “inactive”. `CC(=O)Nc1n[nH]c(=S)s1`: the AC50 is > 39 µM (inactive). As to `COC(=O)[C@H]1C[C@@H]1[C@H](NP(=O)(c1ccccc1)c1ccccc1)c1ccccc1`, the AC50 result is “inactive”. In the case of `COc1ccc(C(=O)Nc2ccc3c(c2)C(=O)N(C)[C@@H]2CC[C@H](CC(=O)NCC4CC4)O[C@@H]2CO3)cc1`, the AC50 entry was “inactive”.

Turning to `COc1cc(/C(C)=N/NC(=O)CSc2nnc(C)s2)ccc1O`, the AC50 entry was “inactive”. Consider `COc1cc(Cn2c(-c3ccc(O)c(OC)c3)nc3ccccc32)ccc1O`, for which the AC50 result was “inactive”.

As to `Cc1ccc(-n2c(SCC(=O)O)nc3c(sc(=S)n3-c3ccc(C)c(C)c3)c2=O)cc1`, the AC50 is 13.7 µM (active). In the case of `COc1cc(/C=N/NC(=O)c2cccc([N+](=O)[O-])c2)ccc1O`, the AC50 result was “inactive”.

Turning to `Cc1n[nH]c(=O)nc1Nc1ccc(O)cc1`, the AC50 was 11.8 µM (active). To `COc1ccc2nc(NNC(=O)C3COc4ccccc4O3)sc2c1` (stereo not drawn) belongs < 0.16 µM (active). Consider `Cc1ccc(C2=NS(=O)(=O)N(C)C(C(=O)NC(C)c3ccccc3)=C2)cc1` (stereo not drawn), for which the AC50 result was “inactive”.

Regarding `O=C(O)C1CCC(CN(Cc2cccc(Br)c2)C(=S)Nc2ccccc2F)CC1` (stereo not drawn), the AC50 entry is “inactive”. To `COc1cc(/C=C/C(=O)c2ccc([N+](=O)[O-])o2)ccc1O` belongs “inactive”.

These data come from PubChem BioAssay AID720650 (Broad Institute, 2013).
